The panel holds about 83,000 compounds, 20% with a hit somewhere; the sample as a whole holds those more often.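 Assay: single dose, 48 h. Readout: percent growth (0 = no net growth; negative = cell death). Active: <10.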 Unmarked numbers belong to inactive results. The source made the active and inactive calls.
How the values were obtained:
Assay in all cases: NCI-60 one-dose screen, 48 h (100 = growth as untreated, 0 = no growth, -100 = all killed)
Conditions in all cases: 10 µM
HCT-15 colon = test system: HCT-15 colon
HT29 colon = test system: HT29 colon
SNB-75 CNS = test system: SNB-75 CNS
SNB-19 CNS = test system: SNB-19 CNS
U251 CNS = test system: U251 CNS
PC-3 prostate = test system: PC-3 prostate
SK-MEL-5 melanoma = test system: SK-MEL-5 melanoma
UACC-62 melanoma = test system: UACC-62 melanoma
LOX IMVI melanoma = test system: LOX IMVI melanoma
SK-MEL-28 melanoma = test system: SK-MEL-28 melanoma
SK-MEL-2 melanoma = test system: SK-MEL-2 melanoma
SN12C renal = test system: SN12C renal
UO-31 renal = test system: UO-31 renal
TK-10 renal = test system: TK-10 renal
ACHN renal = test system: ACHN renal
CAKI-1 renal = test system: CAKI-1 renal
A498 renal = test system: A498 renal
CCRF-CEM leukemia = test system: CCRF-CEM leukemia
MOLT-4 leukemia = test system: MOLT-4 leukemia

Row | SMILES | growth (HCT-15 colon) | growth (HT29 colon) | growth (SNB-75 CNS) | growth (SNB-19 CNS) [%] | growth (U251 CNS) | growth (PC-3 prostate) | growth (SK-MEL-5 melanoma) | growth (UACC-62 melanoma) | growth (LOX IMVI melanoma) | growth (SK-MEL-28 melanoma) | growth (SK-MEL-2 melanoma) | growth (SN12C renal) | growth (UO-31 renal) | growth (TK-10 renal) | growth (ACHN renal) | growth (CAKI-1 renal) | growth (A498 renal) | growth (CCRF-CEM leukemia) | growth (MOLT-4 leukemia)
1 | Nc1ncc(-c2ccc(C(F)(F)F)cc2)c(NC2CCCCCC2)n1 | 73.7% | 31.5% | 57.8% | 49.9 | 22.5% | 12% | 3.53% (active) | 0.46% (active) | 48% | 33.7% | 0.455% (active) | 29.9% | 23.6% | 36.9% | 16.4% | 55.8% | 58.8% | 31.1% | 57.5%
2 | COc1cc(OC)cc(-c2ccc(-c3ccc(C(=N)N)cn3)o2)c1 | 6.84% (active) | -38.5% (active) | -35.7% (active) | 33.3 | -80.9% (active) | 31.4% | -95.7% (active) | -89.7% (active) | -89.5% (active) | -95.4% (active) | -76.8% (active) | -50.5% (active) | -33.9% (active) | 0.358% (active) | 1.34% (active) | 16.1% | 44.1% | -25.6% (active) | -41.9% (active)
3 | COc1cc(Nc2ccnc(N3CCN(c4ccnc5cc(Cl)ccc45)CC3)n2)cc(OC)c1 | 9.9% (active) | -15.1% (active) | -13.9% (active) | 39.1 | 12.6% | 3.31% (active) | -55.2% (active) | -21.6% (active) | 3.24% (active) | 11.9% | -42.2% (active) | 19% | -1.54% (active) | -4.71% (active) | 13.2% | 20.2% | -1.87% (active) | 3.84% (active) | -45.9% (active)
4 | COc1ccc(-c2csc(NC(=O)CO[N+](=O)[O-])n2)cc1 | 104% | 105% | 96.1% | 102 | 98.6% | 80.7% | 30.3% | 101% | 88% | 105% | 81.6% | 102% | 83.1% | 106% | 101% | 95.2% | 126% |  | 93.1%
5 | COc1ccc(NC(=O)CCn2cnc3c(cc(-c4ccccc4)n3-c3ccccc3)c2=O)cc1 | 98.6% | 102% | -10.5% (active) | 57.2 | 77.4% | 86.6% | 91% | 92.4% | 66.4% | 101% | 104% | 85.1% | 88.8% |  | 82% | 78.3% | 108% | 93.3% | 104%
6 | COc1ccc(-c2cc(/C=C/C(=O)c3ccc(N)cc3)[nH]n2)cc1OC | 26% | 22.6% | 36.8% | 51.6 | 28.5% | 41.8% | 63.4% | 71.2% | -45.5% (active) | 41.9% | 80.8% | 35.1% | 27.3% | 39.3% | 50.5% | 31% | 52.8% | 7.41% (active) | 7.23% (active)
7 | C[C@@H]1N=C(c2ccc(Br)cc2)Nc2nc3ccccn3c2C1=O | 30.7% | 17.5% | 50.2% | 82.6 | 54% | 63.2% | 31.9% | 49.2% | 52.4% | 66.2% | 47.4% | 91.8% | 62% |  | 69.2% | 44.1% | 69.9% | 79.4% | 57.5%
8 | COc1ccc(S(=O)(=O)Nc2cc(/C=C\c3cc(OC)c(OC)c(OC)c3)ccc2OC)cc1 | 7.86% (active) | -13.4% (active) | -2.76% (active) | 55.1 | 0.353% (active) | -2.4% (active) | -20.1% (active) | 27.8% | 19.3% | 48.8% | 5.84% (active) | 15.6% | 24.6% | 39.6% | 18.7% | 26% | -19.2% (active) |  | 8.46% (active)
9 | CCCCCCCCCCCCCCCCCBr | 102% | 97.5% | 84.3% | 95.9 | 103% | 92.6% | 98.9% | 104% | 101% | 108% | 108% | 98.9% | 91.4% |  | 102% | 97.2% | 64.1% | 94.4% | 96%
10 | COc1cc(OC)cc(-c2n/c(=C\c3c(O)[nH]c4ccc(OC)cc34)cc3c2=Nc2ccccc2-3)c1 | 44.6% | 15.6% | 103% | 78 | 19.7% | 94.9% | 94.4% | 110% | 30.4% | 102% | 108% | 107% | 71.2% | 125% | 114% | 90.6% | 90.6% |  | 12.4%
11 | COc1ccc(Nc2ccnc(N3CCN(c4ccnc5cc(Cl)ccc45)CC3)n2)cc1 | 7.35% (active) | -6.34% (active) | -20.9% (active) | 28.7 | 8.61% (active) | 0.553% (active) | -55.1% (active) | -4.07% (active) | 4.18% (active) | 5.19% (active) | -19.3% (active) | 14.1% | -1.7% (active) | 4.85% (active) | 11.2% | 6.78% (active) | -6.15% (active) |  | -48.9% (active)
12 | COc1ccc(C2C=C(c3ccc(OC)c(OC)c3)N=C3SC=CN32)c(Br)c1 (stereo not given) | 41.9% | 33.7% | 85.5% | 73 | 43.7% | 48.9% | 63.6% | 68.9% | 23.3% | 89.8% | 104% | 75% | 67.9% | 106% | 76.6% | 71.5% | 74% |  | 25.1%
13 | Cc1ccc(-n2nnc3c(sc4ccccc43)c2=O)cc1 | 89.3% | 5.36% (active) | 31.4% | 44.2 | 18% | 61.7% | 76.9% | 85.4% | 39.3% | 89.9% | 83% | 76.7% | 9.98% (active) | 56.7% | 15.2% | 48.7% | 102% |  | 90.6%
14 | Nc1c(CNCc2nnn(Cc3ccccc3)c2N)nnn1Cc1ccccc1 | 93.9% | 105% | 99% | 103 | 97.6% | 98.9% | 104% | 102% | 95.3% | 115% | 103% | 99% | 86.5% | 102% | 99.6% | 101% | 98.4% |  | 102%
15 | Cc1nc2cc(-n3c(-c4ccc(F)cc4)nc4ccccc4c3=O)ccc2n1Cc1ccccc1 | 3.41% (active) | -23.8% (active) | 6.2% (active) | 37.9 | 9.65% (active) | 9.75% (active) | -77% (active) | 0.751% (active) | 6.97% (active) | -60.3% (active) | 31.8% |  | 35.7% | 30.5% | 3.65% (active) | 30.6% | -5.66% (active) | 65.9% | 34.7%
16 | O=C1NN(c2ccccc2)C(c2cccnc2)=N/C1=C\c1cccnc1 | 93.9% | 97.2% | 79.6% | 92.7 | 102% | 92.1% | 91.8% | 86.1% | 82.9% | 116% | 103% | 102% | 82.7% |  | 95.4% | 89% | 52.3% | -22% (active) | 96.4%
17 | O=C(/C=C/c1nnc2n(Cc3ccccc3)c(=O)c3c4c(sc3n12)CCCC4)c1ccccc1 | 88% | 106% | 116% | 99.4 | 40.6% | 105% | 111% | 99.6% | 84.7% | 119% | 107% | 96.7% | 80% | 136% | 125% | 44.6% | 112% |  | -3.6% (active)

Source: PubChem BioAssay (NCI)
